Assay outcomes deposited in PubChem BioAssay by National Center for Advancing Translational Sciences (NCATS).
The list is not random: actives were taken first. Their share in the collection is about 9%.
HPGD inh = HPGD (human) dehydrogenase inhibition; Potency, µM, usual class: inhibitors; purified HPGD, NADH fluorescence kinetic, PGE2 substrate; AID 894; 4.3% of 150,000 active; P15428; active means well fitted inhibition curve with a large enough effect, not every such curve was filed as active; inconclusive means small, poorly fitted or top-dose-only effect, or another doubt; inactive means no such curve, though single readings can be large or run the other way
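NADH formation kinetics: reaction with 30 uM PGE2 and 1 mM NAD+ (final), 20 nM enzyme, Tris-HCl pH 8 with Tween 20, after 15 min compound preincubation at room temperature. Fluorescence change, last versus first of five reads.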
LMNA splice mod = modulators of lamin A splicing. HeLa LMNA splicing GFP/RFP minigene ratio, 48 h. Potency, µM (top dose mostly 46.1 µM), actives largely listed as inhibitors. 0.01% of 200,000 active. AID 1487; active means well fitted inhibition curve with a large enough effect in the signal ratio, with a control signal flat, not every such curve was filed as active; inconclusive means small, poorly fitted or top-dose-only effect, or effect the other way, or a change in a side signal; the % refers to the signal ratio
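Read-out is the ratio of GFP to DsRed2 object intensity, acquired by 488 nm laser-scanning cytometry on HeLa lamin A-EGFP minigene reporter cells. Compound incubation 48 hrs at 37 °C in Opti-MEM with 2% FBS; DMSO 0.5% final.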
ALDH1A1 inh = blocks purified human ALDH1A1 activity; P00352; Purified ALDH1A1, NADH fluorescence, propionaldehyde substrate; Potency, µM (doses to about 75.3 µM), hits mostly inhibitors; 7.3% of 220,000 active; active means well fitted inhibition curve with a large enough effect, not every such curve was filed as active; inconclusive means small, poorly fitted or top-dose-only effect, or another doubt; inactive means no such curve, though single readings can be large or run the other way
Target sequence (P00352 whole entry, looked up): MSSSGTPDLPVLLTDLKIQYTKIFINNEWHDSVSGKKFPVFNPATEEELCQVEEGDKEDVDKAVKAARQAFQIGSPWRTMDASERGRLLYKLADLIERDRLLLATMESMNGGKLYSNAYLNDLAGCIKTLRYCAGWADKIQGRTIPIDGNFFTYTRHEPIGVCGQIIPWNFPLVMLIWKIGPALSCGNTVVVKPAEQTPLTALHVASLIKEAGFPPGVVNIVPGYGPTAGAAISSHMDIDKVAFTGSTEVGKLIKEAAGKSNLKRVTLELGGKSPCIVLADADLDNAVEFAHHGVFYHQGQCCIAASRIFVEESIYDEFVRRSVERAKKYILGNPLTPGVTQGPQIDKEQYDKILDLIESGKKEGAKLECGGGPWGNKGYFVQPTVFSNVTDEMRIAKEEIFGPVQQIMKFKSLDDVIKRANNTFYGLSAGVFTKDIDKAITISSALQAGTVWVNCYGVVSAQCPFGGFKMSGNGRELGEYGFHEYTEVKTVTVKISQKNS
Luc counter = Kinase-Glo luciferase inhibition (counter-screen). 0.28% of 200,000 active. Potency, µM (top dose mostly 38.3 µM), hits mostly inhibitors. Q27757. Kinase-Glo luciferase, ATP luminescence, 8 min; further: nearly all actives have a fitted effect of over 60% in size
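Compound is pinned into ATP-containing buffer (10 uM ATP, imidazole pH 7.2, 7 mM MgCl2). Kinase-Glo luciferase reagent is then added. Light output is recorded following an 8-min room-temperature incubation.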
HTT ATP protect = protects HTT-Q103 PC12 cells, measured by ATP; PC12 HTT-Q103 induced, cytoprotection, ATP luminescence, 40 h; Potency, µM (doses to about 56.4 µM), most hits filed as activators; 0.14% of 230,000 active; AID 1471; further: nearly all actives have a fitted effect of over 45% in size
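Compounds added alongside 100 nM tebufenozide, which induces toxic Q103 huntingtin exon 1-GFP in stable PC12 cells; surviving cells quantified by luminescent ATP measurement. Medium: phenol red-free DMEM, 5% equine and 5% calf serum.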
HttQ103 aggreg = inhibitors of mutant huntingtin aggregate formation in PC12 cells. 1.1% of 220,000 active. PC12 HttQ103-GFP aggregates, Acumen cytometry, 40 h. Potency, µM (series often up to 46.1 µM), actives largely listed as inhibitors; further: nearly all actives have a fitted effect of over 60% in size
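Inducible Q103 Huntingtin exon 1–GFP PC12 line, 1500 cells/well in phenol red free DMEM with 5% equine and 5% calf serum. Tebufenozide 100 nM induced expression; compounds titrated; aggregates quantified by cytometry.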
Hits are given with their value; – = inactive; ? = inconclusive; · = no result shown; [ ] = another dose, or the depositor's remark. Unless noted, the call rests on the fitted dose curve; in most records, active means well fitted curve in the direction sought with a large enough effect; inconclusive means small, poorly fitted or top-dose-only effect, or another doubt; inactive means no such curve, though single readings can be large; an effect the other way counts as inactive or inconclusive.

SMILES	HPGD inh	LMNA splice mod	ALDH1A1 inh	Luc counter	HTT ATP protect	HttQ103 aggreg
CCC(=O)Nc1sc2c(c1C#N)CC(C)(CC)OC2 (stereo not given)	40µM	–	–	–	–	–
Cc1ccc([N+](=O)[O-])cc1-c1[nH]c(-c2ccc(O)c(O)c2)nc1-c1ccccc1	–	?	22µM	–	–	–
C=CCNc1nc2c3ccccc3n(C(C)=O)c2s1	–	–	28µM	–	–[0.074 µM]	?
Cc1ccccc1C(=O)N1CCN(C(c2ccccc2)c2ccccc2)CC1	·	·	·	·	–[10 µM]	–[9.22 µM]
CCOC(=O)C1=C(CN2CCCCC2)NC(=O)NC1c1ccc(OC)cc1 (stereo not given)	·	–	·	·	·	·
Cc1ccc(-c2nc3ccccc3[nH]2)cc1NC(=S)NC(=O)c1ccccc1Br	–	–[0.0737 µM]	28.2µM	–	–	?
CN(C)S(=O)(=O)c1cccc(NC(=O)COC(=O)c2ccc([N+](=O)[O-])o2)c1	–	–	20µM	–	–[10 µM]	–
CC1(C)Oc2ccc(NC(=O)c3ccco3)cc2O1	?	–	–	–	–	–
c1ccc(CNc2nc(-c3ccoc3)nc3ccccc23)cc1	·	?	32µM	·	–	·
CC(=O)Nc1ccc(S(=O)(=O)NC2(C(F)(F)F)C(=O)Nc3c2c(=O)[nH]c(=O)n3Cc2cccnc2)cc1 (stereo not given)	·	?	–	–	–[10 µM]	–[9.22 µM]
CC(NC(=O)COC(=O)CCc1ccc(S(=O)(=O)N2CCOCC2)cc1)C1CC2CCC1C2 (stereo not given)	–	–	–	–	–[10 µM]	–
Cc1ccccc1-c1noc(-c2ccc(O)cc2)n1	–	–	–	–	–[10 µM]	–
Cc1nc(NC(=S)NC(=O)c2cccs2)sc1C(=O)N(C)C	22µM	–	4.5µM	–	–	–
CCOc1ccccc1NC(=O)c1oc2ccccc2c1NC(=O)C1CCCO1 (stereo not given)	·	–	?	–	–	–
CCN1C(=O)[C@H]2[C@@H]3[C@H](O)C=CC(=O)[C@H]3CC[C@H]2C1=O	·	·	3.2µM	·	?	·
CC(C)C[C@H](NC(=O)c1nc[nH]c1C(=O)N1CCN(C(=O)OC(C)(C)C)CC1)C(=O)OC(C)(C)C	·	·	–	·	–[10 µM]	–[9.22 µM]
Cc1cc(Cl)c(S(=O)(=O)N2CCCCCC2)cc1OCC(=O)NC1CCCCC1	–	?	?	–	–	–
O=[N+]([O-])c1cccc(C(=S)N2CCN(c3ccccc3)CC2)c1	22µM	?	16µM	–	?	–
O=C1C2C3c4ccccc4C(c4ccccc43)C2C(=O)N1Cc1ccco1 (stereo not given)	·	?	–	·	–	–
COc1ccc(CCNC(=O)CC2SC(=NCc3ccccc3)NC2=O)cc1 (stereo not given)	·	·	32µM	–	–	–
O=c1[nH]c(CN2CCN(Cc3ccccc3)CC2)nc2scc(-c3ccccc3)c12	·	·	·	·	–[10 µM]	–[9.22 µM]
Cc1ccc(C(=O)CNc2ccc(Cl)cc2)cc1	·	·	10µM	–	–	–
COCC(=O)Nc1nc(-c2ccc([N+](=O)[O-])cc2)cs1	·	·	–	–	–	–
COc1ccc(OC)c(NC(=O)COC(=O)c2c3c(nc4ccccc24)CCCC3)c1	–	?	–	–	–	?
O=C(/C=C/c1ccco1)Nc1ccccc1C(=O)O	·	–	–	?	–	–[9.22 µM]
SMILES	HPGD inh	LMNA splice mod	ALDH1A1 inh	Luc counter	HTT ATP protect	HttQ103 aggreg
COC(=O)n1c(=S)oc2cc(Cl)ccc21	22.4µM	–	14.1µM	–	–	–
CC(=O)c1c(COC(=O)c2ccc(Cl)cc2)nc2ccccc2[n+]1[O-]	·	·	·	·	–[10 µM]	–[9.22 µM]
O=C(CN1CCCc2ccccc21)NCCc1ccc(F)cc1	·	·	?	–	–	–
COC(=O)CC1C(=O)NCCN1C(=O)c1ccccc1 (stereo not given)	–	–	–	–	–	–
COCCn1c(=O)sc2ccccc2c1=O	·	–	–	–	–[10 µM]	–
CNc1nn(-c2cccc(Cl)c2)nc1N	–	?	2µM	–	–[1.9 µM]	–
O=C(NCc1ccc2c(c1)OCO2)C1CCN(S(=O)(=O)N2CCOCC2)CC1	–	–	?	–	·	–
CCOC(=O)Cc1csc(NC(=O)c2ccncc2)n1	–	–	–	–	–	–
Cc1cc2c(cc1C)CN(c1ccccc1)C2	·	·	·	·	–[10 µM]	–[9.22 µM]
O=C(Nc1nccs1)c1nc(-c2ccccc2)n(-c2ccccc2)n1	–	–	–	–	–	–
COc1cccc2cc(C(=O)N3C(C)CCCC3C)c(=O)oc12 (stereo not given)	28µM	–	–	–	–[10 µM]	?
CCN(CC)S(=O)(=O)N1CCC(C(=O)NCCN2CCOCC2)CC1	–	–	10µM	–	–	–
CC1(C)CC(=O)C(N=Nc2ccc(-c3ccccc3)cc2)=C(O)C1	·	–	?	–	–[10 µM]	–
Cc1cccc(NC(=O)CC2SC(=O)N(c3ccccc3)C2=O)c1 (stereo not given)	–	–	10µM	–	–	–
CNC(=O)c1ccc(-n2nc(C)cc2-c2ccccc2)cc1	–	–	?	–	–	–
Cc1c(-n2c(SCC(=O)N(C)C3CCS(=O)(=O)C3)nc3ccccc3c2=O)c(=O)n(-c2ccccc2)n1C (stereo not given)	·	?	25.1µM	–	–	–
Cc1cc2c(cc1S(=O)(=O)NCc1ccccc1Cl)OCCN2C	·	–	·	·	·	·
CC(C)C(NC(=O)OCc1ccccc1)C(=O)NCC(=O)OC(C)(C)C (stereo not given)	–	–	–	–	–	–
CC(CNC(=O)c1ccc(C(C)(C)C)cc1)CN(C)C (stereo not given)	–	–	–	–	·	–
CCOC(=O)CCSc1nc(C)c2cc(C)ccc2n1	20µM	–	–	–	–	–
Cc1cc(Cl)ccc1OCC(=O)N1CCCCC1	28.2µM	?	–	–	–[10 µM]	–
O=c1oc2ccccc2cc1O	18µM	·	–	–	–	·
Cc1[nH]c2ccccc2c1C(=O)C(=O)N1CCN(C(=O)c2ccco2)CC1	·	·	6.3µM	–	·	–
OC1(c2ccc(F)cc2)CCN(Cc2nnnn2Cc2cccs2)CC1	–	–	4.5µM	–	–	–
C=CCn1c(N)c(C(=O)Nc2ccccc2OC)sc1=S	·	–	22µM	·	–	–
SMILES	HPGD inh	LMNA splice mod	ALDH1A1 inh	Luc counter	HTT ATP protect	HttQ103 aggreg
Fc1ccc(CN(Cc2ccccc2)C(c2cccs2)c2nnnn2C2CCCCC2)cc1 (stereo not given)	–	–	–	–	–	25µM
Fc1ccc(NC(=S)N2N=CCC2c2ccccc2)cc1 (stereo not given)	–	–	7.08µM	–	–	–
CC(C#N)On1c(SC(C)C#N)nc2ccccc2c1=O (stereo not given)	–	–	16µM	–	–[0.074 µM]	–
Cc1ccccc1-n1c(=O)cc(N2CCc3ccccc3C2)[nH]c1=O	–	–	?	–	–	–
CCCc1cc(-c2n[nH]c(=S)n2-c2cccc(C)c2)cs1	·	–[9.22 µM]	?	–	–	–[9.22 µM]
Cn1cc(Br)c(C(=O)Nc2sc3c(c2C#N)CCC3)n1	·	·	?	·	–[10 µM]	–[9.22 µM]
